39 molecules from PubChem BioAssay (NCATS) can be followed below.

Records with an inconclusive call do not appear. Entries that show only a call come without a potency. The source made the active and inactive calls. Calls follow the shape of the dose curve; as a rule, active = well fitted inhibition curve with a large enough effect; inconclusive = small, poorly fitted or top-dose-only effect; inactive = flat fitted curve, though single readings scatter.
Potency is read from the fitted curve at half-maximal effect.

The subject of one experiment is HB3. Briefly: qHTS profiling for inhibitors of Plasmodium falciparum proliferation (AID 504749). Also: nearly all actives have a fitted effect of over 60% in size. The note with it: P. falciparum in erythrocytes, SYBR Green DNA, 72 h; series mostly up to 28.7 µM. The essentials: (§1)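 SYBR Green fluorescence (ex 485 nm, em 535 nm) reports parasite DNA after 72 h compound exposure of infected red cells at 0.3% parasitemia, 2.5% hematocrit; signal normalized to 0.29 uM artemisinin and vehicle wells.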
For orientation: qHTS replaces the single test concentration by a dilution series.
In the case of `NCCc1cnc[nH]1`, the Potency result is “inactive”.

Regarding `CN(C)c1nc(N(C)C)nc(N(C)C)n1`, the Potency result was “inactive”.

Turning to `CC(C)NCC(O)c1ccc(O)c(O)c1` (stereo not given), the Potency result is “inactive”.

Another experiment has as its system ICS. Described as above. The note with it: P. falciparum in erythrocytes, SYBR Green DNA, 72 h; series mostly up to 28.7 µM. The essentials:
as §1
Take `CC(C)C(=O)Nc1ccc([N+](=O)[O-])c(C(F)(F)F)c1`: the Potency result was “inactive”.

For the molecule `NC(=O)NO`, the Potency entry was “inactive”.

For the molecule `CCOC(=O)C(C)(C)Oc1ccc(Cl)cc1`, the Potency result was “inactive”.

As for `CC(CCc1ccc(O)cc1)NCCc1ccc(O)c(O)c1` (stereo not given), the Potency result is “inactive”.

On to `Cc1cn([C@H]2C[C@H](N=[N+]=[N-])[C@@H](CO)O2)c(=O)[nH]c1=O`, for which the Potency entry is “inactive”.

Take `Cc1cc(C(C)(C)C)c(O)c(C)c1CC1=NCCN1`: the Potency entry is “inactive”.

On to `NS(=O)(=O)c1cc2c(cc1Cl)NCNS2(=O)=O`, for which the Potency result is “inactive”.

Consider `CCOC(=O)c1ncn2c1CN(C)C(=O)c1cc(F)ccc1-2`, for which the Potency entry was “inactive”.

On to `COC(=O)Nc1nc2ccc(C(=O)c3cccs3)cc2[nH]1`, for which the Potency entry is “inactive”.

`Clc1ccc2nsnc2c1NC1=NCCN1`: the Potency entry is “inactive”.

For the molecule `Cn1c(=O)c2c(ncn2C)n(C)c1=O`, the Potency result was “inactive”.

For `CC(C)Cc1ccc(C(C)C(=O)O)cc1` (stereo not given), the Potency entry is “inactive”.

For the molecule `Cn1cnc2c1c(=O)[nH]c(=O)n2C`, the Potency result was “inactive”.

Consider `Cn1c(=O)c2[nH]cnc2n(C)c1=O`, for which the Potency result was “inactive”.

In the case of `NCCCCCC(=O)O`, the Potency result is “inactive”.

As for `CC(C)(Oc1ccc(C2CC2(Cl)Cl)cc1)C(=O)O` (stereo not given), the Potency result was “inactive”.

Take `CN1C(C(=O)Nc2ccccn2)=C(O)c2ccccc2S1(=O)=O`: the Potency result is “inactive”.

Consider `N[C@@H](Cc1c[nH]c2ccc(O)cc12)C(=O)O`, for which the Potency result is “inactive”.

Regarding `COc1cc2c(c(OC)c1OC)-c1ccc(OC)c(=O)cc1[C@@H](NC(C)=O)CC2`, the Potency result was “inactive”.

`Cc1cc(C(C)(C)C)cc(C)c1CC1=NCCN1`: the Potency entry is “inactive”.

Regarding `Cc1cnc(C(=O)NCCc2ccc(S(=O)(=O)NC(=O)NC3CCCCC3)cc2)cn1`, the Potency result was “inactive”.

With `CN1CCN2c3ccccc3Cc3ccccc3C2C1` (stereo not given), the Potency result was “inactive”.

With `Nc1nnc(-c2cccc(Cl)c2Cl)c(N)n1`, the Potency result was “inactive”.

Regarding `CC[N+](CC)(CC)CCOc1cccc(OCC[N+](CC)(CC)CC)c1OCC[N+](CC)(CC)CC`, the Potency entry was “inactive”.

Take `Cc1ccc(C(=O)Nc2ccc(S(=O)(=O)O)c3cc(S(=O)(=O)O)cc(S(=O)(=O)O)c23)cc1NC(=O)c1cccc(NC(=O)Nc2cccc(C(=O)Nc3cc(C(=O)Nc4ccc(S(=O)(=O)O)c5cc(S(=O)(=O)O)cc(S(=O)(=O)O)c45)ccc3C)c2)c1`: the Potency entry was “inactive”.

In the case of `CS(=O)(=O)Nc1ccc([N+](=O)[O-])cc1Oc1ccccc1`, the Potency entry is “inactive”.

With `CC(=O)OCC(CCn1cnc2cnc(N)nc21)COC(C)=O`, the Potency result was “inactive”.

With `C[C@](N)(Cc1ccc(O)c(O)c1)C(=O)O`, the Potency entry is “inactive”.

In the case of `COc1ccccc1OCC(O)CN1CCN(CC(=O)Nc2c(C)cccc2C)CC1` (stereo not given), the Potency entry was “inactive”.

In the case of `Cc1cn([C@H]2C=C[C@@H](CO)O2)c(=O)[nH]c1=O`, the Potency result was “inactive”.

For `Clc1ccccc1C(c1ccccc1)(c1ccccc1)n1ccnc1`, the Potency was 126 nM (active).

On to `CC(C)(C)C(=O)Oc1ccc(S(=O)(=O)Nc2ccccc2C(=O)NCC(=O)O)cc1`, for which the Potency entry was “inactive”.

With `NC(=O)OCC(COC(N)=O)c1ccccc1`, the Potency result is “inactive”.

Take `O=c1c(-c2ccc(O)cc2)coc2cc(O)cc(O)c12`: the Potency entry is “inactive”.

Consider `CCCNCC(O)COc1ccccc1C(=O)CCc1ccccc1` (stereo not given), for which the Potency is 251 nM (active).

As to `NCCc1cnc[nH]1`, the Potency entry is “inactive”.

As for `CN(C)c1nc(N(C)C)nc(N(C)C)n1`, the Potency entry was “inactive”.

Take `CC(C)NCC(O)c1ccc(O)c(O)c1` (stereo not given): the Potency entry is “inactive”.

In another experiment the test system is JCK. The description is as above. The note with it: P. falciparum in erythrocytes, SYBR Green DNA, 72 h; series mostly up to 28.7 µM. An outline of the steps:
as §1
As to `CC(C)C(=O)Nc1ccc([N+](=O)[O-])c(C(F)(F)F)c1`, the Potency entry was “inactive”.

`NC(=O)NO`: the Potency entry was “inactive”.

For the molecule `CCOC(=O)C(C)(C)Oc1ccc(Cl)cc1`, the Potency entry was “inactive”.

Regarding `CC(CCc1ccc(O)cc1)NCCc1ccc(O)c(O)c1` (stereo not given), the Potency result is “inactive”.

For `Cc1cn([C@H]2C[C@H](N=[N+]=[N-])[C@@H](CO)O2)c(=O)[nH]c1=O`, the Potency result is “inactive”.

With `Cc1cc(C(C)(C)C)c(O)c(C)c1CC1=NCCN1`, the Potency result is “inactive”.

For the molecule `NS(=O)(=O)c1cc2c(cc1Cl)NCNS2(=O)=O`, the Potency entry is “inactive”.

Consider `CCOC(=O)c1ncn2c1CN(C)C(=O)c1cc(F)ccc1-2`, for which the Potency result is “inactive”.

For `COC(=O)Nc1nc2ccc(C(=O)c3cccs3)cc2[nH]1`, the Potency entry is “inactive”.

Turning to `Clc1ccc2nsnc2c1NC1=NCCN1`, the Potency result was “inactive”.

Consider `Cn1c(=O)c2c(ncn2C)n(C)c1=O`, for which the Potency entry is “inactive”.

Take `CC(C)Cc1ccc(C(C)C(=O)O)cc1` (stereo not given): the Potency result is “inactive”.

With `Cn1cnc2c1c(=O)[nH]c(=O)n2C`, the Potency result is “inactive”.

In the case of `Cn1c(=O)c2[nH]cnc2n(C)c1=O`, the Potency result was “inactive”.

Regarding `NCCCCCC(=O)O`, the Potency entry was “inactive”.

In the case of `CC(C)(Oc1ccc(C2CC2(Cl)Cl)cc1)C(=O)O` (stereo not given), the Potency result is “inactive”.

For the molecule `CN1C(C(=O)Nc2ccccn2)=C(O)c2ccccc2S1(=O)=O`, the Potency entry was “inactive”.

Turning to `N[C@@H](Cc1c[nH]c2ccc(O)cc12)C(=O)O`, the Potency result is “inactive”.

With `COc1cc2c(c(OC)c1OC)-c1ccc(OC)c(=O)cc1[C@@H](NC(C)=O)CC2`, the Potency result was “inactive”.

Consider `Cc1cc(C(C)(C)C)cc(C)c1CC1=NCCN1`, for which the Potency entry is “inactive”.

As to `Cc1cnc(C(=O)NCCc2ccc(S(=O)(=O)NC(=O)NC3CCCCC3)cc2)cn1`, the Potency result is “inactive”.

As for `CN1CCN2c3ccccc3Cc3ccccc3C2C1` (stereo not given), the Potency result is “inactive”.

On to `Nc1nnc(-c2cccc(Cl)c2Cl)c(N)n1`, for which the Potency result was “inactive”.

For `CC[N+](CC)(CC)CCOc1cccc(OCC[N+](CC)(CC)CC)c1OCC[N+](CC)(CC)CC`, the Potency result is “inactive”.

Consider `Cc1ccc(C(=O)Nc2ccc(S(=O)(=O)O)c3cc(S(=O)(=O)O)cc(S(=O)(=O)O)c23)cc1NC(=O)c1cccc(NC(=O)Nc2cccc(C(=O)Nc3cc(C(=O)Nc4ccc(S(=O)(=O)O)c5cc(S(=O)(=O)O)cc(S(=O)(=O)O)c45)ccc3C)c2)c1`, for which the Potency entry is “inactive”.

For `CS(=O)(=O)Nc1ccc([N+](=O)[O-])cc1Oc1ccccc1`, the Potency entry is “inactive”.

Take `CC(=O)OCC(CCn1cnc2cnc(N)nc21)COC(C)=O`: the Potency result was “inactive”.

With `C[C@](N)(Cc1ccc(O)c(O)c1)C(=O)O`, the Potency entry was “inactive”.

Turning to `COc1ccccc1OCC(O)CN1CCN(CC(=O)Nc2c(C)cccc2C)CC1` (stereo not given), the Potency result was “inactive”.

For the molecule `Cc1cn([C@H]2C=C[C@@H](CO)O2)c(=O)[nH]c1=O`, the Potency entry was “inactive”.

On to `Clc1ccccc1C(c1ccccc1)(c1ccccc1)n1ccnc1`, for which the Potency was 708 nM (active).

With `CC(C)(C)C(=O)Oc1ccc(S(=O)(=O)Nc2ccccc2C(=O)NCC(=O)O)cc1`, the Potency result was “inactive”.

In the case of `NC(=O)OCC(COC(N)=O)c1ccccc1`, the Potency entry is “inactive”.

As for `COc1ccccc1N1CCN(CC(O)COc2cccc3ccccc23)CC1` (stereo not given), the Potency result is “inactive”.

As for `O=c1c(-c2ccc(O)cc2)coc2cc(O)cc(O)c12`, the Potency entry is “inactive”.

As to `CCCNCC(O)COc1ccccc1C(=O)CCc1ccccc1` (stereo not given), the Potency was 3550 nM (active).

Regarding `NCCc1cnc[nH]1`, the Potency result was “inactive”.

For the molecule `CN(C)c1nc(N(C)C)nc(N(C)C)n1`, the Potency result was “inactive”.

For `CC(C)NCC(O)c1ccc(O)c(O)c1` (stereo not given), the Potency result was “inactive”.
